MCF10A rereplic – inducers of DNA re-replication in MCF 10A breast cells | MCF 10A DNA re-replication, Hoechst nuclear intensity, 48 h | Potency, µM (series often up to 46.1 µM), for inactives: at the top dose activity, positive = re-replication, hits mostly activators | 350,000 compounds, 2.9% hits | AID 624296; also: % of control where 0% means no effect; nearly all actives have a fitted effect of over 50% in size
HT1080-NT tox – kills 2HG-producing HT-1080-NT fibrosarcoma cells; 360,000 compounds, 1.6% hits; AID 686970; HT-1080-NT fibrosarcoma viability, CellTiter-Glo ATP luminescence, 48 h; Potency, µM (series often up to 46.1 µM), without a hit: top-dose activity, negative = less viability, most hits filed as cytotoxic;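 also: NT is the 2HG producing partner of a matched IDH1 knockdown line; 0% = DMSO-treated cells and -100% = media-only wells without cells; nearly all actives have a fitted effect of over 55% in size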
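Viability by CellTiter-Glo luminescence after 48 h compound exposure at 37C of HT-1080-NT cells (750/well, RPMI, 5% FBS). % activity scaled between DMSO wells and medium-only wells, then curve-fitted and categorized by curve class.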
HT1080 IDH1KD tx – kills HT-1080 cells with IDH1 knockdown; HT-1080 IDH1 knockdown viability, ATP luminescence, 48 h; Potency, µM (series often up to 46.1 µM), for inactives: top-dose activity, negative = toxicity, actives largely listed as cytotoxic; 360,000 compounds, 2% hits;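 also: 0% = DMSO wells and -100% = cell-free medium wells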
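Assay cells: HT-1080 with IDH1 knockdown, 750 per well, RPMI/5% FBS. Exposure: 48 h at 37 °C following 2 h pre-incubation. Read: CellTiter-Glo luminescence; fitted concentration-response, curve class assigned.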
KB-3-1 cytotox – KB-3-1 parental cell cytotoxicity. KB-3-1 viability, CellTiter-Glo ATP luminescence, 72 h. Potency, µM (series often up to 46.1 µM), most hits filed as cytotoxic. 400,000 compounds, 1.4% hits; also: % is scaled to controls: 0 for no effect and ±100 for the full control effect; nearly all actives have a fitted effect of over 60% in size
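Viability of parental KB-3-1 cells, measured by CellTiter-Glo luminescence, followed a 72 h incubation at 37 °C with pinned compounds in phenol-red-free DMEM containing 10% FBS.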
KB-V1 MDR tox – KB-V1 MDR subline cytotoxicity; AID 1347076; 400,000 compounds, 3.4% hits; KB-V1 MDR cells viability, CellTiter-Glo, 72 h; Potency, µM (highest dose often 46.1 µM), actives largely listed as cytotoxic; also: % is scaled to controls: 0 for no effect and ±100 for the full control effect; nearly all actives have a fitted effect of over 60% in size
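Following 72 h at 37 degrees C with compound, KB-V1 cell viability was read by CellTiter-Glo luminescence, medium being phenol-red-free DMEM plus 10% FBS; concentration-response parameters came from normalized, curve-fitted qHTS data.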
SW480 rereplic – induces DNA re-replication in SW480 colon adenocarcinoma cells; SW480 DNA re-replication, Hoechst DNA content imaging, 48 h; 340,000 compounds, 1.8% hits; Potency, µM (series often up to 46.1 µM), for inactives: at the top dose re-replication activation, usual class: activators; also: % of control where 0% means no effect; nearly all actives have a fitted effect of over 55% in size
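First, 250 cells per well were seeded. Next, compound or vehicle (23 nL) was pinned in, plates sat 48 hr at 37 C. Finally Hoechst was added for 40 min before fluorescence scanning.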
Active calls of the source: *; i = inactive; ? = inconclusive; . = no result given; ! = not confirmed by another sample. In the library only some 7.9% were active in any assay of this set; here they are far more common. Calls follow the shape of the dose curve; as a rule, active = well fitted curve in the direction sought with a large enough effect; inconclusive = small, poorly fitted or top-dose-only effect, or another doubt; inactive = no such curve, though single readings can be large; an effect the other way counts as inactive or inconclusive. Potency is read from the fitted curve at half-maximal effect.

SMILES	MCF10A rereplic	HT1080-NT tox	HT1080 IDH1KD tx	KB-3-1 cytotox	KB-V1 MDR tox	SW480 rereplic
Clc1ccc2nnnc(-c3ccccc3)c2c1	3.3µM*	?	?	2.6µM*	10µM*	?
Cc1ccc(N(CC(O)Cn2c3ccccc3c3ccccc32)S(C)(=O)=O)cc1 (stereo not given)	16%	?	?	?	i	-5%
CCn1cc(CN2CCCC(C(=O)c3ccc(-c4ccccc4)c(F)c3)C2)cn1 (stereo not given)	33%	?	21µM*	i	i	?
CCOc1ccccc1OCC(=O)Nc1nnc(COC)s1	5%	7%	26%	i	18µM*	0%
O=C(COC(=O)c1cc(S(=O)(=O)N2CCCCC2)ccc1N1CCOCC1)c1ccccc1	0%	8%	11%	i	21µM*	5%
CCc1ccc(CNC(=O)Cc2c(C(=O)O)c(C)cn2C)cc1	.	.	.	i	i	.
O=S(=O)(c1ccc(Cl)cc1)c1nnn2c1nc(NCc1cccs1)c1sccc12	.	.	.	i	i	.
Cn1cc(C(=O)N2CCN(c3cccc(Cl)c3)CC2)c(=O)c2cc(S(=O)(=O)N3CCCC3)ccc21	.	.	.	i	i	.
COc1cc(/C=N/N=C(N)N)ccc1OCc1ccc(Cl)cc1	?	?	?	?	i	?
CCOC(=O)c1cnc(-n2nc(C)cc2C)nc1NNc1nc(-c2ccccc2)cc(-c2ccccc2)n1	?	?	?	26µM*	?	?
Cc1ccc(O)c(C(=O)c2cc(C(=O)NCCc3ccccc3)c(=O)n(CCc3ccccc3)c2)c1	?	8%	1%	i	i	?
CC(C)(C)C(=O)N1N=C(c2ccc(NS(C)(=O)=O)cc2)CC1c1cccs1 (stereo not given)	12%	?	16µM*	i	?	3%
CCCc1c(-c2cccc(F)c2)ncn1Cc1ccccc1OC	.	?	?	i	?	.
CCn1c(SCC(=O)Nc2nnc(C)s2)nc2c(c1=O)SC(C)C2 (stereo not given)	2%	3%	0%	i	i	0%
Cc1ccc(NS(=O)(=O)c2ccc(-c3cnc(C4CC4)o3)cc2)c(C)c1	0.73µM*	?	0.82µM*	2.1µM*	2.6µM*	9.2µM*
COc1ccc(C(NC(=O)C(C)C)c2c(O)ccc3ccccc23)cc1 (stereo not given)	18µM*	?	?	?	i	?
CC1CCCC(C)N1C(=O)CSc1nnc(COc2cccc3cccnc23)o1 (stereo not given)	?	15%	12%	i	?	4.1µM*
COc1cc(NC(=O)Cn2ncc(Cl)c(Cl)c2=O)c(C)cc1[N+](=O)[O-]	3.7µM*	7.3µM*	2.6µM*	i	i	?
CC(C)CC(N)c1csc(NC(=O)Nc2ccccc2C(C)(C)C)n1 (stereo not given)	.	?	?	?	23µM*	.
O=C(NCCc1ccccc1)c1cccc2c1C(=O)N(C1CCCCC1)C2	0%	1%	13%	i	i	-19%
COc1ccc(CCNC(=O)c2cccc(C(=O)NCCc3ccc(OC)cc3)n2)cc1	13%	1%	1%	i	18µM*	-3%
O=C(NNc1nc(=O)c2cccnc2s1)c1ccccc1O	-8%	-27%	?	?	i	0.92µM*
Cc1ccc(S(=O)(=O)N2CCCCC2)cc1NC(=O)CSc1nnc(N)s1	0.58µM*	1%	0%	i	i	-1%
COc1ccc(NC(=O)C2(C)CCN2Cc2ccc(OC)c3ccccc23)cc1OC (stereo not given)	.	?	23µM*	i	i	.
CCS(=O)(=O)N(CC(=O)Nc1cccc2ccccc12)c1ccc(OC)cc1	4%	2%	3%	i	13µM*	-1%
SMILES	MCF10A rereplic	HT1080-NT tox	HT1080 IDH1KD tx	KB-3-1 cytotox	KB-V1 MDR tox	SW480 rereplic
CCCCCCCCCCS(=O)(=O)N/N=C/c1ccc(O)cc1	1%	?	?	i	i	-3%
CN1CCN(C(=O)CCN2C(=O)/C(=C/c3ccc(F)cc3)SC2=S)CC1	?	-7%	-10%	21µM*	i	-2%
COc1cccc(-c2csc3ncnc(Sc4nnnn4C)c23)c1	?	.	.	?	?	0.33µM*
Cc1nn2c(=O)cc(COC(=O)COc3ccc(F)cc3)nc2s1	.	.	.	i	?	.
COc1ccc(-c2noc(CN(C)S(=O)(=O)c3ccc(Cl)cc3)n2)cc1OC	1%	-15%	-27%	?	7.3µM*	-2%
Cc1ccc(S(=O)(=O)Cc2ccc(C(=O)N3CCN(c4cccc(C)c4C)CC3)o2)cc1	?	?	3.7µM*	i	2.9µM*!	2.6µM*
Cc1ccc(-n2nnnc2Sc2ccc(S(=O)(=O)NCCN(C)C)cc2[N+](=O)[O-])cc1	?	?	23µM*	i	?	8.2µM*
CCCN1C/C(=C/c2cccc([N+](=O)[O-])c2)C(=O)/C(=C/c2cccc([N+](=O)[O-])c2)C1	0.92µM*	-5%	23µM*	?	?	1.6µM*
CC(C)(C)OC(=O)[C@H](Cc1ccccc1)NC(=O)c1[nH]cnc1C(=O)Nc1ccccc1F	.	-22%	?	?	21µM*	.
CCC(=O)N1CCc2cc(S(=O)(=O)CCC(=O)NCc3ccco3)ccc21	8.2µM*	-24%	?	?	i	?
Cc1ccccc1C(=O)NCCc1sc(-c2ccc(Cl)cc2)nc1C	.	.	.	i	i	.
COc1ccc(-c2cc3nc(CCl)[nH]c(=O)c3s2)cc1	?	16µM*	16µM*	?	?	?
Cc1ccc(C(=O)N2CC(=O)Nc3ccc(F)cc3C2c2ccccc2)cc1[N+](=O)[O-] (stereo not given)	1%	-14%	-21%	i	15µM*	1%
NCCCNc1ncnc2ccc(-c3ccc4c(c3)OCO4)cc12	.	.	.	?	i	.
Cc1cc(-c2csc(N)n2)c(C)n1CCc1ccccc1	20%	1%	6%	i	i	-3%
C/C(=N\Nc1ccc(C(=O)O)cc1)c1ccc2c(c1)Nc1ccccc1S2	16µM*	-19%	?	i	i	8.2µM*
COc1ccc(C(=O)Nc2ccc3c(c2)CCCN3S(=O)(=O)c2ccc(C)cc2)c(OC)c1	.	.	.	i	i	.
CCCOc1ccc(/C=C/C(=O)Nc2sc3c(c2C(=O)OCC)CCC(C)C3)cc1OC (stereo not given)	.	.	.	i	i	.

Assay outcomes as filed in PubChem.
